Screens as filed in PubChem BioAssay.
Cycloheximide cs: counter-screen hit for Shiga toxin inhibitors, cycloheximide. hit rate 12% among 300,000. max response, %. cell reporter, cycloheximide protein synthesis inhibition counterscreen. AID 2314; in the data active = max response mostly above about 13%, no sharp cut-off; inactive = mostly below about 14%; also: read at 38.3 µM for the half of the compounds with a filed dose; 0% is about no effect
LmPK inhibitor: blocks Leishmania mexicana pyruvate kinase activity; hit rate 0.37% among 290,000; AID 1721; Potency, µM (titrated, usually from 57.5 µM), inactives show at the top dose activity change, negative = inhibition, usual class: inhibitors; purified LmPK, Kinase-Glo ATP luminescence, 1 h; Q27686; also: potency is read from the fitted curve at half-maximal effect; % is scaled to controls: 0 for no effect and ±100 for the full control effect
Target sequence (Q27686 whole entry, looked up): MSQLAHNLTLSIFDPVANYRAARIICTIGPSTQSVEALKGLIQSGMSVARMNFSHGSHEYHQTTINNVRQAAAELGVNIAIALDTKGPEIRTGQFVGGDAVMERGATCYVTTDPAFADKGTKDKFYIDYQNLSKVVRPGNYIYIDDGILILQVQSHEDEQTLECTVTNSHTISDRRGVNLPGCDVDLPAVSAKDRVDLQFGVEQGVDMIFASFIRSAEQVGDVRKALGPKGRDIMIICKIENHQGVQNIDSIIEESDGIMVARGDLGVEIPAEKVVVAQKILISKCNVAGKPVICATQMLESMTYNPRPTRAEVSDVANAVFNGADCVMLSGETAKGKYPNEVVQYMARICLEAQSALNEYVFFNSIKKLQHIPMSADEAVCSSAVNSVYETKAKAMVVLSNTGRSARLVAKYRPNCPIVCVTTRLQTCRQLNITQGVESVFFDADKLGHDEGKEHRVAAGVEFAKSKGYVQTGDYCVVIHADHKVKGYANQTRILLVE
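ATP generated from ADP (0.1 mM) and PEP (0.5 mM) by 0.1 nM LmPK over 1 h at room temperature (pH 7.2 imidazole buffer) was detected by coupled luciferase luminescence. Values were normalized to uninhibited and no-enzyme wells.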
NS1 function inh: blocks influenza NS1 protein function. Potency, µM (highest dose often 46.1 µM), for the others: at the highest dose activity, positive = more growth. hit rate 0.4% among 270,000; calls by dose curve; also: potency is read from the fitted curve at half-maximal effect; actives are rising curves; nearly all actives have a fitted effect of over 50% in size
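Compounds were scored for reversing the slow growth caused by influenza A NS1 in S. cerevisiae, measured by optical density at 600 nm. Assay medium contained 2% galactose at pH 6.0; NS1-free yeast of the same strain were the positive control.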
Tb PYK inh: blocks Trypanosoma brucei pyruvate kinase; Q57TT1; TbPYK enzyme, Kinase-Glo Plus ATP luminescence, 45 min; Potency, µM (series often up to 76.8 µM), for the others: at the highest dose activity, negative = inhibition, actives largely listed as inhibitors; hit rate 0.12% among 410,000; AID 624173; also: potency is read from the fitted curve at half-maximal effect; % is scaled to controls: 0 for no effect and ±100 for the full control effect; nearly all actives have a fitted effect of over 50% in size
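Glycolytic pyruvate kinase of T. brucei was incubated with substrate, test compound and 130 uM ADP for 45 minutes at room temperature. Luminescent Kinase-Glo Plus signal was measured after 10 minutes.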
SARS PLP yeast: SARS-CoV PLP inhibition in yeast; S. cerevisiae expressing SARS-CoV PLpro, growth rescue; Potency, µM (highest dose often 32.9 µM), for the others: top-dose activity, positive = growth rescue, most hits filed as activators; hit rate 0.19% among 330,000; AID 485353; calls by dose curve; also: potency is read from the fitted curve at half-maximal effect; 0% is about no effect; nearly all actives have a fitted effect of over 55% in size
Shiga inhibitor: inhibitors of Shiga toxin in Vero cells; Vero cells, Shiga toxin protein synthesis inhibition reporter; inhibition, % at 38.7 µM; hit rate 9.2% among 290,000; in the data active = inhibition mostly above about 28%, no sharp cut-off; inactive = mostly below about 43%; also: 0% is about no effect
The depositor's hits bear a star; ? = inconclusive; . = no result given; [ ] = another dose, or the depositor's remark. Many of the other results were omitted from the sample, so hits are more common in it than they were. Unless noted, calls follow the shape of the dose curve; as a rule, active = well fitted curve in the direction sought with a large enough effect; inconclusive = small, poorly fitted or top-dose-only effect, or another doubt; inactive = no such curve, though single readings can be large; an effect the other way counts as inactive or inconclusive.

SMILES | Cycloheximide cs | LmPK inhibitor | NS1 function inh | Tb PYK inh | SARS PLP yeast | Shiga inhibitor
Fc1ccc(CSc2nnc(-c3ccco3)o2)cc1 | 46* | -11% | -39% | 0% | -3% | 59*
Cc1ccc(OCC(=O)NCC2CCCO2)c(C)c1 (stereo not drawn) | 39* | 2% | -1% | 2% | 1% | 34
CC1CCC(NC(=O)c2nc(Cn3ccc([N+](=O)[O-])n3)no2)CC1 (stereo not drawn) | -1 | 0% | 5% | -3% | 0% | 32
O=C(O)c1ccc(-c2nc(-c3ccccc3Cl)cs2)cc1 | 29* | -15% | -8% | 2% | -2% | 143*
Oc1ccc(Cl)cc1CNCC1CCCCC1 | . | . | . | -5% | 0% | .
Nc1[nH]c(C(=O)c2ccccc2)c(-c2ccccc2C(F)(F)F)c1C(=O)c1cccs1 | . | . | . | 8% | . | .
O=c1cc(-c2ccccc2)[nH]c2nc3ccccc3n12 | 40* | ? | -52% | -9% | -17% | 64*
CCOc1ccccc1NC(=O)c1ccc2c(Cl)c3c(nc2c1)CCC3 | . | . | . | 0% | . | .
Cn1c(=O)c2c(ncn2CC(=O)Nc2cc(Cl)cc(Cl)c2)n(C)c1=O | . | . | . | 1% | . | .
COc1ccc(/C=N/N2CCN(c3ccccc3)CC2)cc1Br | 2 | 1% | 7% | 0% | 4% | -17
Cc1cc(C(=O)Nc2ccc(N3CCOCC3)cc2)c2ccccc2n1 | -1 | -3% | -10% | -6% | -2% | -6
COc1cccc(N=c2oc3ccccc3cc2-c2nc3ccccc3[nH]2)c1 | 38* | -15% | -60% | -1% | -2% | 63*
COc1ccc(C(=O)NC2CCCCCC2)cc1S(=O)(=O)Nc1ccc(Br)cc1 | 18* | -3% | -2% | -4% | 2% | 56*
O=C(c1cc(COc2cccc(C(F)(F)F)c2)on1)N1C[C@@H]2CCC[C@H]1C2 | 34* | -1% | -62% | -10% | -5% | 77*
CCC(C(=O)OCC(=O)Nc1cc(C)ccc1OC)c1ccccc1 (stereo not drawn) | 26* | 3% | . | -2% | -2% | 32
CCn1c(=O)cc(OCC(=O)Nc2ccccc2Cl)c2ccccc21 | . | . | . | -9% | . | .
Clc1ccc(-c2cnc3ccccc3n2)cc1 | 67* | -14% | -10% | -6% | 18% | 67*
O=C(CN1CCCCC1)Nc1ccc(N2CCCCCC2)cc1 | 17* | -10% | 0% | -2% | 0% | 44
CC(C)C(NC(=O)c1ccco1)C(=O)OCC(=O)NCCc1ccccc1 (stereo not drawn) | . | . | . | 3% | -4% | .
COc1cc(C(=O)NC(=S)Nc2ccc3c(c2)OCO3)cc(OC)c1OC | 9 | 2% | 3% | -6% | 0% | 16
CN(C)CCCNC(=S)Nc1ccc(Oc2ccccc2)cc1 | 26* | 0% | . | -2% | -1% | 67
O=C(c1cccc([N+](=O)[O-])c1)n1nc(-c2ccccc2)nc1NCc1ccccc1 | 20* | 0% | 1% | 2% | 28% | 48*
Cc1nc2ccn(Cc3ccco3)c(=O)c2cc1C(=O)NCc1ccc(F)cc1 | . | . | . | 2% | . | .
Cc1ccc(-c2ccc(CCC(=O)O)o2)cc1 | 38* | -4% | -204% | ? | -20% | 45*
CCOC(=O)N1CCN(c2ccc(C(=O)CC)cc2F)CC1 | 14 | -1% | -8% | -8% | -3% | 28
SMILES | Cycloheximide cs | LmPK inhibitor | NS1 function inh | Tb PYK inh | SARS PLP yeast | Shiga inhibitor
COc1ccc(S(=O)(=O)NCC2(N3CCOCC3)CCCCC2)cc1OC | . | . | . | 1% | -2% | .
CSc1cccc(-n2cc(-c3ccc4c(c3)OCO4)[nH]c2=O)c1 | 29* | -1% | 6% | -8% | 1% | 83*
COc1ccccc1/C=N/Nc1nccnc1Cl | 35* | 16µM* | 1% | -5% | 1% | 66*
Cc1ccc(-c2nc(Nc3ccccc3)n[nH]2)cc1 | 43* | 0% | -12% | 2% | -10% | 83*
Cc1cc(/C=N/Nc2ccc([N+](=O)[O-])cn2)c(C)n1-c1ccccc1 | 27* | 6% | 6% | -3% | -9% | 78*
COc1ccc(C(O)c2nc(-c3cccc(NC(C)=O)c3)cs2)cc1 (stereo not drawn) | . | . | . | 0% | . | .
O=C(COC(=O)c1cccnc1Cl)c1ccc(OC(F)F)cc1 | 11 | 16µM* | . | -1% | 1% | -11
CC(C)C(CCNCc1ccccn1)c1ccc(Cl)cc1 (stereo not drawn) | -3 | -7% | 0% | -18% | -1% | 3
COCCNC(=O)CN1C(=O)COc2ccc(S(=O)(=O)N3CCCC3)cc21 | . | . | . | 3% | . | .
c1ccc(N=Nc2ccc3cccccc2-3)cc1 | . | . | . | -1% | . | .
CCn1c(=N)n(CCOc2ccc(Br)cc2)c2ccccc21 | . | . | . | -17% | . | .
O=C(c1cnc(-c2ccc(Cl)cc2)s1)c1ccc(Cl)cc1Cl | -2 | -2% | 1% | -3% | 3% | -7
COc1ccc(OC)c(NC(=O)C2(C)CCN2CCc2ccccc2)c1 (stereo not drawn) | . | . | . | 5% | . | .
CCOc1cc(/C=C/c2nc3ccccc3s2)ccc1OCC(=O)N1CCOCC1 | 16* | 3% | -28% | 7% | 10% | 37*
COc1cccc(C(=O)Oc2ccccc2/C=C\C(=O)c2cc3ccccc3o2)c1 | 86* | -5% | ? | 0% | 5% | 63*
COc1ccc(CCN2C(=O)CN(C3CCCCCC3)C(=O)C2c2ccc(OC(C)C)c(OC)c2)cc1OC (stereo not drawn) | . | . | . | -1% | . | .
COc1ccc(C/C(C)=N/NC(=S)Nc2ccc(Cl)cc2)cc1 | -2 | 3% | -1% | -11% | 2% | 1
CCC(=O)n1nc(-c2ccccc2)nc1SCC(=O)Nc1ccc(C)cc1 | 9 | 1% | -12% | 6% | -3% | -13
CC1Cc2ccccc2N1S(=O)(=O)c1nnc(NC(=O)c2ccccc2Br)s1 (stereo not drawn) | . | . | . | -3% | . | .
Cc1nc(Nc2ccccc2)sc1C(=O)c1ccccc1 | 47* | 4% | -9% | 0% | -5% | 58*
CCN=c1scc(C)n1/N=C/c1cc(Br)c(O)c(OC)c1 | 14* | -9% | . | -5% | -1% | 37
Cn1c(-c2ccc3c(c2)OCO3)cnc1NCc1cccc(O)c1 | 25* | -1% | 4% | 1% | 0% | 44*
COc1ccc(/C(C)=N/Nc2ccccc2Cl)c(O)c1 | 37* | -16% | -1% | 11% | 0% | 48*
O=C(c1ccco1)n1nc(NCc2ccccc2)nc1NCc1ccccc1 | 9.9* | -1% | -48% | 6% | -3% | 37*
Cn1c(NCc2cccs2)nc2ccccc21 | 33* | -5% | 0% | 4% | 3% | 57*
